Hit rate of the full screen: of about 16,000 compounds, about 5,800 (36%) were called active. Another 23% or so got no clear call; they are omitted. The list shows a part of the results. Values without a mark were called inactive. Calls come from the whole dose curve; as a rule, active = well fitted curve in the direction sought with a large enough effect; inconclusive = small, poorly fitted or top-dose-only effect, or effect the other way; inactive = no such curve, though single readings can be large or run the other way.
Each compound was assayed against Cytochrome P450 2C19 (Homo sapiens) (UniProt P33261) (assay: Cytochrome panel assay with activity outcomes). Details: recombinant CYP, pro-luciferin dealkylation, luminescence, p450-cyp2c19; series mostly up to 57.1 µM; activity, negative = inhibition: at the top concentration.
Cytochrome P450 2C19 (Homo sapiens), sequence (P33261 whole entry, looked up): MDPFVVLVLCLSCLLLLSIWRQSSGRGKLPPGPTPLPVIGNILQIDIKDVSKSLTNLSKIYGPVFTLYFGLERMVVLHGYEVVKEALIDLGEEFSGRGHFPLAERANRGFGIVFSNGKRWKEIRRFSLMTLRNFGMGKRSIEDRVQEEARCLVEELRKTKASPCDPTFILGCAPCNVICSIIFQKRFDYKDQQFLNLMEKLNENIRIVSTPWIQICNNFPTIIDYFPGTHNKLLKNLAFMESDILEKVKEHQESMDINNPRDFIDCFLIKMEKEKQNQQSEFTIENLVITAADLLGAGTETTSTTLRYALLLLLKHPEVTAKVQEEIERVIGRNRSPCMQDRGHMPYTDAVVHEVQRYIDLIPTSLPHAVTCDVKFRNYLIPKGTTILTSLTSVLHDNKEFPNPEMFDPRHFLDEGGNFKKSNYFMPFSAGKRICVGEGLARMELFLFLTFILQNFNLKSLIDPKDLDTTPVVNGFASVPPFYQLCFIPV
% is set by controls: 0 for no effect and ±100 for the full control effect.

Structure (SMILES)	activity, negative = inhibition	AC50
CN1CCN(c2nc(-c3cccnc3)nc3ccccc23)CC1	-26.6%	–
N#CCCn1c(=O)c(-c2cccc(C#N)c2)nc2cnc(Oc3cccc(Cl)c3)nc21	-21.1%	–
Cc1ccc(S(=O)(=O)/N=C2/NC(=O)/C(=C/c3cccnc3)S2)cc1	–	2240 nM (active)
Cc1cc(C(=O)OCC(=O)NCCC(C)C)c2ccccc2n1	–	14100 nM (active)
O=c1cnc2cnc(Nc3ccccc3)nc2n1C[C@H]1CCCO1	-34.8%	–
COC(=O)C/C=C\[C@@H](C)[C@@H](/C=N\OC[C@@H]1O[C@H](c2ccccc2)C=C[C@@H]1Oc1ccc(OC)cc1)OC	–	1580 nM (active)
COc1ccc(O[C@H]2C=C[C@@H](c3ccccc3)O[C@H]2COC(=O)CC/C(C)=N/O[C@@H]2O[C@H](COC(C)=O)[C@H](OC(C)=O)[C@H](OC(C)=O)[C@H]2OC(C)=O)cc1	–	1580 nM (active)
CCN(CC)CCC(=O)Nc1ccc2c(c1)N(C(=O)CN(CC)CC)c1ccccc1CC2	–	inactive
COc1ccc(-c2nc3cnc(Nc4ccccc4)nc3n(CCC#N)c2=O)cc1	-8.02%	–
O=C(O)c1ccccc1C1c2ccccc2Oc2ccccc21	9.43% [at 11.4 µM]	–
O=C1C2=CC[C@H]3C(=O)N(c4cccc(Oc5ccccc5)c4)C(=O)[C@@H]3[C@@H]2[C@H](O)[C@@H]2O[C@H]12	2.5% [at 11.4 µM]	–
CCCN=C(N)NCCC[C@H](N)C(=O)O	–	2000 nM (active)
COc1ncc2nc(-c3ccc(F)cc3)c(=O)n(C)c2n1	-5.58%	–
COc1ccc(O[C@H]2C=C[C@@H](c3ccccc3)O[C@H]2COC(=O)CC/C(C)=N/OCC[C@@H]2C=C[C@H](OC(C)=O)[C@H](COC(C)=O)O2)cc1	–	398 nM (active)
O=S(=O)(c1ccccc1)N1CCC2(CCN(Cc3ccncc3)CC2)CC1	-22.9%	–
CN1CCN(c2ncc3nc(-c4cccs4)c(=O)n(-c4ccccc4)c3n2)CC1	22.2%	–
Cc1cccc(-c2nc(CN3CCCC(C(=O)NC4CCCCC4)C3)c(C)o2)c1 (stereo unspecified)	–	22400 nM (active)
COc1ccc(NC(=O)N2CC3(CCN(C(=O)c4cnccn4)CC3)C2)cc1	0.386%	–
NCCCCCCCCCCNS(=O)(=O)c1cccc2c(Cl)cccc12	–	79.4 nM (active)
O=C(CSc1nc2ccccc2s1)Nc1nccs1	–	1580 nM (active)
Cc1cc2[nH]c(=O)c3ccccc3n2n1	-22.9%	–
Cc1nc2sccc2c(=O)n1-c1cccc(Cl)c1	–	794 nM (active)
Cc1ccc(C(=O)O/N=C\c2ccc(N3CCCCC3)c([N+](=O)[O-])c2)cc1	–	1580 nM (active)
CCc1c(C)sc(NC(=O)OC)c1C(N)=O	2.97%	–
Clc1ccc2c(c1)C1=C(C(c3ccncc3)O2)C(c2ccc(Br)cc2)n2ncnc2N1 (stereo unspecified)	–	708 nM (active)
O=C(CN1C(=O)C2C3C=CC(C3)C2C1=O)Nc1ccc2c(c1)OCCO2 (stereo unspecified)	-37.3%	–

Structure (SMILES)	activity, negative = inhibition	AC50
COc1ccc(-n2ccnc2SCC(=O)Nc2ccc(OC)cc2OC)cc1	–	1410 nM (active)
CO[C@H]1COC(=O)C/C=C\[C@H](C)[C@@H](NS(=O)(=O)c2ccc(C)cc2)COC(=O)CCC[C@@H]1C	-36% [at 11.4 µM]	–
CCC(c1nnnn1CC1CCCO1)N(CCN1CCOCC1)Cc1cc2cc(C)ccc2[nH]c1=O (stereo unspecified)	1.58%	–
CCCCCN=c1ccn(Cc2ccccc2)c2ccccc12	–	251 nM (active)
C/C(=N\Nc1ccc([N+](=O)[O-])cc1)c1cccc(N)c1	–	1260 nM (active)
FC(F)(F)c1nc2nc(Cl)c(Cl)nc2n1CCCN1CCOCC1	-10.6% [at 11.4 µM]	–
COc1cc(OC)c(C2N(c3cc(C)on3)C(=O)C3CCCN32)cc1OC (stereo unspecified)	–	inactive
Cn1c(=O)c(-c2ccc(Cl)cc2)nc2cnc(Nc3ccccc3)nc21	6.65%	–
CCC(=O)Nc1nonc1-c1nc2ccccc2n1N(C(=O)CC)C(=O)CC	-13.8%	–
Cc1noc(C)c1CS(=O)(=O)c1ccc(Br)cc1	–	282 nM (active)
CCc1cc(C(=O)OC)c(NC(=O)CCCC(=O)O)s1	-16.5%	–
COc1ccc(O[C@H]2C=C[C@@H](c3ccccc3)O[C@H]2CO/N=C(/C)CCC(=O)OC[C@@H]2O[C@H](c3ccccc3)C=C[C@@H]2Oc2ccc(OC)cc2)cc1	–	100 nM (active)
O=c1[nH]c2ccccc2c2ccccc12	-30.4%	–
O=C(N/N=C1/C[C@@H](O)[C@@H](O)[C@@H]2[C@H]3C(=O)N(c4ccc(F)cc4F)C(=O)[C@@H]3CC[C@@H]12)OCc1ccccc1	-16.8% [at 11.4 µM]	–
C[C@@H]1c2ccccc2CN1CC1=NCCN1	-9.19%	–
O=C(NNC(=S)NCc1ccco1)c1ccc(Cl)s1	–	7940 nM (active)
CCn1c(SCc2cccc(C)c2)nnc1-c1ccccc1	–	501 nM (active)
Cc1ccc(Cn2cccc(NC(=O)NC3CCCCC3)c2=O)cc1	–	14100 nM (active)
Cc1cnc(CNc2nc(-c3ccccc3C)nc3ccccc23)cn1	-36.4%	–
CC1Cc2ccccc2N1C(=O)CSc1nnnn1C(C)C (stereo unspecified)	–	4470 nM (active)
O=C(CSc1nnnn1-c1ccccc1)NCc1cccs1	–	891 nM (active)
COc1ccc(Cl)cc1N=Nc1ncc[nH]1	14.7%	–
O=C1CN=C(Nc2ccc(Cl)cc2)N1c1ccccc1	–	11200 nM (active)
CCNC(=O)COC(=O)c1cc(-c2ccc(OC)cc2)nc2ccccc12	–	11200 nM (active)
O=c1cnc2cnc(Nc3ccccc3)nc2n1CCc1ccccc1	–	2000 nM (active)
